Results reported in PubChem BioAssay AID624167 (Sanford-Burnham Center for Chemical Genomics, 2012).

Experiment: Peg3 promoter luciferase inhibitors, potency, dose response, cell-based, HeLa, CREF/GAPDH counter-screen panel (AID 624167)
Conditions: CREF/GAPDH counter-screens; run 1, dose range 1, at 100 µM (top of the series)

Question: Which inhibition does the source give for CN(C)c1c([N+](=O)[O-])cc(N2C(=O)C=CC2=O)cc1[N+](=O)[O-] here?
Answer: The inhibition was 98.9%.

Question: For O=C(CNc1ccccc1)N/N=C/c1c(O)ccc2ccccc12, which inhibition is on record?
Answer: Its inhibition is 57%.

Question: With CN(C)c1ccc(C=c2c3ccccc3n3c2cc(-c2ccccc2)[n+]3C)cc1 as the compound, how does the inhibition read?
Answer: Its inhibition is 99.9%.

Question: Which inhibition does the source give for COc1cccc(OC)c1C(=O)Nc1cc(C)nn1-c1nc2ccccc2[nH]1 here?
Answer: The inhibition was 50.8%.

Question: With CCc1ccc(/C=C2\SC(=S)N(CCCC(=O)Nc3ccccn3)C2=O)cc1 as the compound, how does the inhibition read?
Answer: Its inhibition is 78.8%.

Question: For CCC(C)Cn1c(O)cc2nn(-c3nc4ccccc4s3)c(=O)c-2c1C (stereo unspecified), which inhibition is on record?
Answer: The inhibition was 99.6%.

Question: Which inhibition does the source give for O=C(CNC(=O)C(c1ccccc1)c1ccccc1)N/N=C/c1ccc(O)cc1O here?
Answer: The inhibition was 30.2%.

Question: Which inhibition does the source give for Cc1ccc(C)c(S(=O)(=O)N2CCN(c3ncnc4sccc34)CC2)c1 here?
Answer: Its inhibition is 62.6%.

Question: With O=C(O)c1ccc(CN2C(=O)c3cccc4c([N+](=O)[O-])ccc(c34)C2=O)cc1 as the compound, how does the inhibition read?
Answer: The inhibition was 99.1%.

Question: With COc1cc(Nc2c3ccccc3nc3ccccc23)cc(OC)c1OC as the compound, how does the inhibition read?
Answer: The inhibition was 95.9%.

Question: Which inhibition does the source give for CC(C)CCCCCCCCCCCCC(=O)NCC(=O)NC1C(O)C(O)C(Nc2ncnc3nc[nH]c23)OC1C(O)CO (stereo unspecified) here?
Answer: Its inhibition is 94.6%.

Question: With NS(=O)(=O)c1ccc(CCNc2nn3c(-c4ccc(F)c(Cl)c4)cnc3s2)cc1 as the compound, how does the inhibition read?
Answer: The inhibition was 73.4%.

Question: For COC1CC(C)C(OC)c2cc(O)cc(c2O)NC(=O)C(C)=CC=CC(C)C(OC(N)=O)C(C)=CC(C)C1OC (stereo unspecified), which inhibition is on record?
Answer: Its inhibition is 87.1%.

Question: For Cc1ccc(NC(=S)NC(=O)c2ccc(F)cc2)cc1S(=O)(=O)Nc1ccccc1Cl, which inhibition is on record?
Answer: The inhibition was 70.9%.

Question: Which inhibition does the source give for CS(=O)(=O)Nc1cccc(NC(=O)C2Cc3c(-c4ccccc4)ccnc3O2)c1 (stereo unspecified) here?
Answer: Its inhibition is 0.156%.

Question: Which inhibition does the source give for COc1cc(OC)c2cc(C(=O)N/N=C/c3ccccc3O)[nH]c2c1 here?
Answer: Its inhibition is 79.9%.
